Measurements taken from PubChem BioAssay AID1159580 (chemical genetic matrix, 2015).
Several values for one entry are separate records, joined by “and”; a condition that tells them apart may be missing. Identical values can stand only once. Among all 5,500 compounds or so, about 2,000 (36%) were called active. Inconclusive results (about 18%) are left out. Some of the results follow. Unmarked numbers belong to inactive results. No stated cut-off is given here; in the data, active means normalized growth mostly below about 0.91 (no sharp cut-off); inconclusive means no clear call, values can overlap the other calls; inactive means mostly above about 0.92.

Experiment: chemical genetic growth profiling, strain panel (AID 1159580);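 further: tested at 20 µM; growth read once vehicle control cultures reached saturation at 30 °C; 1 = growth at the plate median or of vehicle wells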
Conditions: growth OD
[1] = S. cerevisiae deletion strains, locus YBR229C, strain ROT2, stronger effect = lower value
[2] = S. cerevisiae deletion strains, locus YDL101C, strain DUN1, stronger effect = lower value
[3] = S. cerevisiae deletion strains, locus YDR150W, strain NUM1, stronger effect = lower value
[4] = S. cerevisiae deletion strains, locus YEL061C, strain CIN8, stronger effect = lower value
[5] = S. cerevisiae deletion strains, locus YGR078C, strain PAC10, stronger effect = lower value
[6] = S. cerevisiae deletion strains, locus YHR030C, strain SLT2, stronger effect = lower value
[7] = S. cerevisiae deletion strains, locus YJR043C, strain POL32, stronger effect = lower value
[8] = S. cerevisiae deletion strains, locus YJR075W, strain HOC1, stronger effect = lower value
[9] = S. cerevisiae deletion strains, locus YLR039C, strain RIC1, stronger effect = lower value
[10] = S. cerevisiae deletion strains, locus YLR262C, strain YPT6, stronger effect = lower value
[11] = S. cerevisiae deletion strains, locus YMR307W, strain GAS1, stronger effect = lower value
[12] = S. cerevisiae deletion strains, locus YNL153C, strain GIM3, stronger effect = lower value
[13] = S. cerevisiae deletion strains, locus YPL055C, strain LGE1, stronger effect = lower value
[14] = S. cerevisiae deletion strains, locus YPL241C, strain CIN2, stronger effect = lower value
[15] = S. cerevisiae strains, strain wild type, stronger effect = lower value
[16] = S. cerevisiae deletion strains, locus YAL013W, strain DEP1, stronger effect = lower value
[17] = S. cerevisiae deletion strains, locus YDL134C, strain PPH21, stronger effect = lower value
[18] = S. cerevisiae deletion strains, locus YHR087W, strain rtc3, stronger effect = lower value
[19] = S. cerevisiae deletion strains, locus YJL187C, strain SWE1, stronger effect = lower value
[20] = S. cerevisiae deletion strains, locus YLR058C, strain SHM2 (second series), stronger effect = lower value
[21] = S. cerevisiae deletion strains, locus YLR085C, strain ARP6, stronger effect = lower value
[22] = S. cerevisiae deletion strains, locus YML094W, strain GIM5, stronger effect = lower value
[23] = S. cerevisiae deletion strains, locus YMR219W, strain ESC1, stronger effect = lower value
[24] = S. cerevisiae deletion strains, locus YMR263W, strain SAP30, stronger effect = lower value
[25] = S. cerevisiae deletion strains, locus YNL298W, strain CLA4 (second series), stronger effect = lower value
[26] = S. cerevisiae deletion strains, locus YNL322C, strain KRE1, stronger effect = lower value
[27] = S. cerevisiae deletion strains, locus YNR030W, strain Alg12, stronger effect = lower value
[28] = S. cerevisiae deletion strains, locus YPR135W, strain CTF4, stronger effect = lower value
[29] = S. cerevisiae deletion strains, locus YCL061C, strain MRC1, stronger effect = lower value

## O=c1ccn([C@@H]2O[C@H](COP(=O)(O)OP(=O)(O)OP(=O)(O)O)[C@@H](O)[C@H]2O)c(=O)[nH]1
S. cerevisiae deletion strains, locus YBR021W, strain FUR4, stronger effect = lower value
  normalized growth: 1.06
[1]
  normalized growth: 1.02
S. cerevisiae deletion strains, locus YCL029C, strain bik1, stronger effect = lower value
  normalized growth: 0.999
S. cerevisiae deletion strains, locus YDL035C, strain GPR1, stronger effect = lower value
  normalized growth: 1.02
S. cerevisiae deletion strains, locus YDL074C, strain BRE1, stronger effect = lower value
  normalized growth: 1.04
[2]
  normalized growth: 1.02
S. cerevisiae deletion strains, locus YDL185W, strain tfp1, stronger effect = lower value
  normalized growth: 0.974
S. cerevisiae deletion strains, locus YDL192W, strain arf1, stronger effect = lower value
  normalized growth: 0.991
S. cerevisiae deletion strains, locus YDR101C, strain arx1, stronger effect = lower value
  normalized growth: 1.03
[3]
  normalized growth: 1.02
S. cerevisiae deletion strains, locus YDR162C, strain NBP2, stronger effect = lower value
  normalized growth: 1.01
S. cerevisiae deletion strains, locus YDR318W, strain mcm21, stronger effect = lower value
  normalized growth: 1
S. cerevisiae deletion strains, locus YDR388W, stronger effect = lower value
  normalized growth: 0.988
S. cerevisiae deletion strains, locus YDR502C, strain sam2, stronger effect = lower value
  normalized growth: 0.993
[4]
  normalized growth: 1.01
S. cerevisiae deletion strains, locus YER110C, stronger effect = lower value
  normalized growth: 0.954
S. cerevisiae deletion strains, locus YER155C, strain BEM2, stronger effect = lower value
  normalized growth: 1.02
S. cerevisiae deletion strains, locus YER167W, strain BCK2, stronger effect = lower value
  normalized growth: 1.02
S. cerevisiae deletion strains, locus YGL078C, strain dbp3, stronger effect = lower value
  normalized growth: 0.984
S. cerevisiae deletion strains, locus YGL086W, strain mad1, stronger effect = lower value
  normalized growth: 0.996
S. cerevisiae deletion strains, locus YGL248W, strain PDE1, stronger effect = lower value
  normalized growth: 1.02
[5]
  normalized growth: 1.02
S. cerevisiae deletion strains, locus YGR135W, strain pre9, stronger effect = lower value
  normalized growth: 0.946
S. cerevisiae deletion strains, locus YGR252W, strain gcn5, stronger effect = lower value
  normalized growth: 0.975
[6]
  normalized growth: 1.01 and 1.04
S. cerevisiae deletion strains, locus YHR079C, strain IRE1 (second series), stronger effect = lower value
  normalized growth: 1
S. cerevisiae deletion strains, locus YHR079C, strain IRE1, stronger effect = lower value
  normalized growth: 1.04
S. cerevisiae deletion strains, locus YHR094C, strain hxt1, stronger effect = lower value
  normalized growth: 0.996
S. cerevisiae deletion strains, locus YHR129C, strain ARP1, stronger effect = lower value
  normalized growth: 1.02
S. cerevisiae deletion strains, locus YHR200W, strain rpn10, stronger effect = lower value
  normalized growth: 1
S. cerevisiae deletion strains, locus YIL066C, strain RNR3, stronger effect = lower value
  normalized growth: 1.03
S. cerevisiae deletion strains, locus YIL073C, strain SPO22, stronger effect = lower value
  normalized growth: 0.962
S. cerevisiae deletion strains, locus YIL125W, strain kgd1, stronger effect = lower value
  normalized growth: 1.01
S. cerevisiae deletion strains, locus YIR030C, strain dcg1, stronger effect = lower value
  normalized growth: 0.996
S. cerevisiae deletion strains, locus YJL095W, strain BCK1, stronger effect = lower value
  normalized growth: 1.04
S. cerevisiae deletion strains, locus YJL134W, strain LCB3, stronger effect = lower value
  normalized growth: 1.01
S. cerevisiae deletion strains, locus YJL168C, strain set2, stronger effect = lower value
  normalized growth: 0.98
S. cerevisiae deletion strains, locus YJL187C, strain SWE1 (second series), stronger effect = lower value
  normalized growth: 1.03
[7]
  normalized growth: 1.04
S. cerevisiae deletion strains, locus YJR066W, strain TOR1, stronger effect = lower value
  normalized growth: 1.01
[8]
  normalized growth: 1
S. cerevisiae deletion strains, locus YKL009W, strain mrt4, stronger effect = lower value
  normalized growth: 0.979
S. cerevisiae deletion strains, locus YKL068W, stronger effect = lower value
  normalized growth: 1.02
S. cerevisiae deletion strains, locus YKL085W, strain MDH1 (second series), stronger effect = lower value
  normalized growth: 1.01
S. cerevisiae deletion strains, locus YKL085W, strain MDH1, stronger effect = lower value
  normalized growth: 1.01
S. cerevisiae deletion strains, locus YKR001C, strain vps1, stronger effect = lower value
  normalized growth: 0.99
[9]
  normalized growth: 1.04
S. cerevisiae deletion strains, locus YLR058C, strain SHM2, stronger effect = lower value
  normalized growth: 1.01
S. cerevisiae deletion strains, locus YLR102C, strain apc9, stronger effect = lower value
  normalized growth: 1
S. cerevisiae deletion strains, locus YLR113W, strain HOG1, stronger effect = lower value
  normalized growth: 1.05
[10]
  normalized growth: 1.03
S. cerevisiae deletion strains, locus YLR268W, strain sec22, stronger effect = lower value
  normalized growth: 0.988
S. cerevisiae deletion strains, locus YLR330W, strain CHS5, stronger effect = lower value
  normalized growth: 1.01
S. cerevisiae deletion strains, locus YLR342W, strain FKS1 (second series), stronger effect = lower value
  normalized growth: 1.03
S. cerevisiae deletion strains, locus YLR371W, strain rom2, stronger effect = lower value
  normalized growth: 0.998
S. cerevisiae deletion strains, locus YLR418C, strain cdc73, stronger effect = lower value
  normalized growth: 0.976
S. cerevisiae deletion strains, locus YML016C, strain PPZ1, stronger effect = lower value
  normalized growth: 1.01
S. cerevisiae deletion strains, locus YML032C, strain rad52, stronger effect = lower value
  normalized growth: 0.972
S. cerevisiae deletion strains, locus YML124C, strain tub3, stronger effect = lower value
  normalized growth: 0.995
S. cerevisiae deletion strains, locus YMR078C, strain ctf18, stronger effect = lower value
  normalized growth: 1
S. cerevisiae deletion strains, locus YMR223W, strain ubp8, stronger effect = lower value
  normalized growth: 0.977
[11]
  normalized growth: 0.976
S. cerevisiae deletion strains, locus YNL067W, strain RPL9B, stronger effect = lower value
  normalized growth: 1.04
[12]
  normalized growth: 1.04
S. cerevisiae deletion strains, locus YNL183C, strain NPR1, stronger effect = lower value
  normalized growth: 1.04
S. cerevisiae deletion strains, locus YNL233W, strain BNI4, stronger effect = lower value
  normalized growth: 1.04
S. cerevisiae deletion strains, locus YNL250W, strain rad50, stronger effect = lower value
  normalized growth: 0.989
S. cerevisiae deletion strains, locus YNL271C, strain bni1, stronger effect = lower value
  normalized growth: 0.998
S. cerevisiae deletion strains, locus YNL298W, strain CLA4, stronger effect = lower value
  normalized growth: 0.98
S. cerevisiae deletion strains, locus YNL307C, strain MCK1, stronger effect = lower value
  normalized growth: 0.994
S. cerevisiae deletion strains, locus YNR052C, strain pop2, stronger effect = lower value
  normalized growth: 0.995
S. cerevisiae deletion strains, locus YOL012C, strain htz1
  normalized growth: 0.439
S. cerevisiae deletion strains, locus YOL147C, strain pex11, stronger effect = lower value
  normalized growth: 0.99
S. cerevisiae deletion strains, locus YOR061W, strain CKA2, stronger effect = lower value
  normalized growth: 1.01
S. cerevisiae deletion strains, locus YOR069W, strain VPS5, stronger effect = lower value
  normalized growth: 1.01
S. cerevisiae deletion strains, locus YOR136W, strain idh2, stronger effect = lower value
  normalized growth: 0.997
S. cerevisiae deletion strains, locus YOR144C, strain elg1, stronger effect = lower value
  normalized growth: 0.992
S. cerevisiae deletion strains, locus YOR184W, strain ser1, stronger effect = lower value
  normalized growth: 0.965
S. cerevisiae deletion strains, locus YOR231W, strain MKK1, stronger effect = lower value
  normalized growth: 1.07
S. cerevisiae deletion strains, locus YOR316C, strain cot1, stronger effect = lower value
  normalized growth: 1
[13]
  normalized growth: 1.04
[14]
  normalized growth: 0.998
S. cerevisiae deletion strains, locus YPL256C, strain CLN2, stronger effect = lower value
  normalized growth: 1.03
S. cerevisiae deletion strains, locus YPR119W, strain clb2, stronger effect = lower value
  normalized growth: 1
S. cerevisiae deletion strains, locus YPR141C, strain kar3, stronger effect = lower value
  normalized growth: 1.01
S. cerevisiae deletion strains, locus YPR163C, strain tif3, stronger effect = lower value
  normalized growth: 1.02
S. cerevisiae deletion strains, locus YPR167C, strain met16, stronger effect = lower value
  normalized growth: 1
S. cerevisiae deletion strains, strain wtn01, stronger effect = lower value
  normalized growth: 0.977
[15]
  normalized growth: 1.01

## Cc1onc(-c2ccccc2Cl)c1C(=O)Nc1ccc2c(c1)OCO2
[16]
  normalized growth: 0.993
[1]
  normalized growth: 1.02
[2]
  normalized growth: 1
[17]
  normalized growth: 0.985
[3]
  normalized growth: 0.935
[4]
  normalized growth: 1.01
[5]
  normalized growth: 1
S. cerevisiae deletion strains, locus YGR229C, strain SMI1, stronger effect = lower value
  normalized growth: 0.997
[6]
  normalized growth: 1.08
[18]
  normalized growth: 1.01
[19]
  normalized growth: 1.01
[7]
  normalized growth: 1.03
[8]
  normalized growth: 1.01
[9]
  normalized growth: 0.971
[20]
  normalized growth: 1.02
[21]
  normalized growth: 0.997
[10]
  normalized growth: 0.99
[22]
  normalized growth: 1.02
[23]
  normalized growth: 1
[24]
  normalized growth: 0.919
[11]
  normalized growth: 1.01
[12]
  normalized growth: 1
[25]
  normalized growth: 1.04
[26]
  normalized growth: 0.995
[27]
  normalized growth: 1.03
[13]
  normalized growth: 0.888
[14]
  normalized growth: 1.01
[28]
  normalized growth: 1.14

## CSc1nc2ccc(NC(=O)c3c(-c4ccccc4)noc3C)cc2s1
[16]
  normalized growth: 0.971
[1]
  normalized growth: 1.01
[29]
  normalized growth: 0.99
[2]
  normalized growth: 1.01
[17]
  normalized growth: 1
[3]
  normalized growth: 0.896
[4]
  normalized growth: 1
[5]
  normalized growth: 0.984
[6]
  normalized growth: 0.897
[18]
  normalized growth: 1
[19]
  normalized growth: 1
[7]
  normalized growth: 0.999
[8]
  normalized growth: 1
[9]
  normalized growth: 0.888
[20]
  normalized growth: 0.996
[21]
  normalized growth: 0.85
[10]
  normalized growth: 0.787 (active)
[22]
  normalized growth: 0.974
[23]
  normalized growth: 1
[24]
  normalized growth: 0.945
[11]
  normalized growth: 0.961
S. cerevisiae deletion strains, locus YNL128W, strain TEP1, stronger effect = lower value
  normalized growth: 1
[12]
  normalized growth: 1.01
[25]
  normalized growth: 1
[26]
  normalized growth: 0.998
[27]
  normalized growth: 1
[13]
  normalized growth: 0.926
[14]
  normalized growth: 1
[28]
  normalized growth: 0.921
[15]
  normalized growth: 1.01

## Cc1onc(-c2ccccc2Cl)c1C(=O)Nc1ccc(S(=O)(=O)Nc2nccs2)cc1
[16]
  normalized growth: 1.01
[1]
  normalized growth: 1.01
[29]
  normalized growth: 0.985
[2]
  normalized growth: 0.977
[17]
  normalized growth: 0.976
[3]
  normalized growth: 0.972
[4]
  normalized growth: 1.01
[5]
  normalized growth: 1.01
[6]
  normalized growth: 0.982
[18]
  normalized growth: 0.968
[19]
  normalized growth: 1
[7]
  normalized growth: 0.966
[8]
  normalized growth: 1
S. cerevisiae deletion strains, locus YKL190W, strain CNB1, stronger effect = lower value
  normalized growth: 0.989
[9]
  normalized growth: 0.975
[20]
  normalized growth: 0.982
[21]
  normalized growth: 1.05
[10]
  normalized growth: 0.97
[22]
  normalized growth: 1.03
[23]
  normalized growth: 0.999
[24]
  normalized growth: 1
[12]
  normalized growth: 0.98
[25]
  normalized growth: 0.949
[26]
  normalized growth: 0.995
[27]
  normalized growth: 0.996
S. cerevisiae deletion strains, locus YOL006C, strain TOP1, stronger effect = lower value
  normalized growth: 0.926
[13]
  normalized growth: 1.05
[14]
  normalized growth: 1.01
[28]
  normalized growth: 0.932
[15]
  normalized growth: 0.968
